# Results: PubChem BioAssay (NCATS)
# Records with an inconclusive call do not appear. Where a call stands in place of a potency, no number is given. The source made the active and inactive calls. Calls follow the shape of the dose curve; as a rule, active = well fitted cell-killing curve with a large enough effect; inconclusive = small, poorly fitted or top-dose-only effect; inactive = flat fitted curve, though single readings scatter.
# Test: Quantitative highthroughput screen to assess conditional lethalithy of NOMO1 cells grown in RPMI1640 with untreated serum (RPMI+s) (AID 1963876); also: nearly all actives have a fitted effect of over 35% in size
# Conditions: NOMO1 AML cells in RPMI+serum, CellTiter-Glo viability, 48 h; series mostly up to 45.8 µM
# Text: Assay Provider: Jason Cantor Ph.D.
# Department of Biochemistry
# University of Wisconsin-Madison, Madison, WI, USA
# Chemical screening studies have identified drug sensitivities across hundreds of cancer cell lines but most putative therapeutics fail to translate. Discovery and development of drug candidates in models that more accurately reflect nutrient levels in human blood is a major challenge. Here we performed high-throughput screens in conventional versus Human Plasma-Like Medium (HPLM) to identify compounds that were "missed" when screening using the artificial culture condition. Sets of conditional anticancer compounds spanned phases of clinical development and included non-oncology drugs were assessed. […] We also traced conditional phenotypes for several chemotherapeutics to availability of HPLM-specific metabolites and confirmed others for compounds whose reported targets are encoded by nonessential genes. Our findings establish generalizable strategies for exploiting conditional lethality in HPLM to reveal therapeutic candidates and mechanisms of action in cancer cells.
# Described herein are the results of each viability screens against three cell lines: NOMO1 (an acute myeloid leukemia cell line); P12-Ichikawa (a T-cell acute lymphoblastic leukemia); and SEM (a B-cell ALL). Each assay was screened using 3 different cell culture media: homemade human plasma-Like medium with 10% dialyzed fetal bovine serum (HPLM+ds); RPMI1640 with 10% untreated FBS and 5mM glucose (RPMI+s); and RPMI1640 with 10% dialyzed fetal bovine serum and 5 mM glucose (RPMI+ds).
# PROTOCOL TABLE (as described by Inglese J, Shamu CE and Guy RK. 2007)
# SEQUENCE No. (e.g., 1, 2, 3, etc.); […] (e.g., Cells, Incubation, Reagent, etc.); VALUE and DESCRIPTION.
# 1; Cells; 5 uL; white, solid bottom 1536-well Greiner assay plate.
# 2; Compounds; 23 nL; Kalypsis pin tool (Wako USA) equipped with a 1536-well pin head to transfer to the assay plates.
# 3; Incubation; 48 hours; 37C incubation.
# 4; Reagent; 3 uL; CellTiter Glo (Promega).
# 5; Incubation; 5 min, room temperature
# 6; Detection; Luminescence, Viewlux PerkinElmer.
# NOTES (numbers refer to Sequence numbers above)
# 1. Briefly, 5 ul of cell reagent was dispensed using a Multidrop Combi Dispenser. The NOMO1 and SEM cells were plated at 500 cells/well and the P12-Ichikawa line at 1000 cells/well.
# 2. After seeding the cells, 23 nL of MIPE 4.1 library compounds (in DMSO) were added to each plate using a Kalypsys 1536 Pintool dispenser. Bortezomib at final concentration of […] and DMSO were added to each plate as positive and negative controls respectively. For each screen, MIPE 4.1 compounds were added over an eleven-point concentration range […] in 3-fold dilutions.
# 3. Each plate was covered with a stainless steel gasketed lid to prevent evaporation and incubated for 48 hour at 37C, 95% relative humidity, and 5% CO2.
# 4-5. Three microliter CellTilter-GloTM luminescent substrate mix (Promega) reagent was added to the assay plate and incubated at room temperature for 5 min.
# 6. The luminescence signal was measured using a ViewLux (PerkinElmer) multiplate reader with a 2 second exposure time per plate. Data for each compound were normalized as percent viability such that measurements for DMSO and the empty well controls in each plate were defined as 100% and 0%, respectively.
# Potency is read from the fitted curve at half-maximal effect.
row,Structure (SMILES),Potency
1,COc1cc(OC)c(OC)cc1C=O,inactive
2,O=c1[nH]c2ccccc2n1C1CCN(Cc2ccc(-c3[nH]c4cc5ncnc5cc4nc3-c3ccccc3)cc2)CC1,inactive
3,CC(C)[C@]12O[C@@H]1[C@@H]1O[C@]13[C@]1(O[C@H]1C[C@@H]1C4=C(CC[C@@]13C)C(=O)OC4)[C@H]2O,1.2 nM (active)
4,Cc1cc(SCc2sc(-c3ccc(C(F)(F)F)c(F)c3)nc2C)ccc1OCC(=O)O,inactive
5,COc1ccc2c(c1OC)CN1CCc3cc4c(cc3C1C2)OCO4 (stereo not given),1480 nM (active)
6,CC1=C(O)C(=O)C=C2C1=CC=C1[C@@]2(C)CC[C@@]2(C)[C@@H]3C[C@](C)(C(=O)O)CC[C@]3(C)CC[C@]12C,3720 nM (active)
7,C[C@]12CC[C@H](O)CC1=CC[C@H]1[C@H]3CCC(=O)[C@@]3(C)CC[C@@H]12,inactive
8,CCCCCC[C@H]1C(=O)O[C@H](C)[C@H](NC(=O)c2cccc(NC=O)c2O)C(=O)O[C@@H](C)[C@@H]1OC(=O)CC(C)C,inactive
9,CNCC(O)c1ccc(O)cc1 (stereo not given),inactive
10,C=CCON=C(C[C@H]1O[C@@H]2O[C@]3(C)CC[C@@H]4[C@H](C)CC[C@@H]([C@H]1C)[C@@]24OO3)[C@H]1O[C@@H]2O[C@]3(C)CC[C@H]4[C@H](C)CC[C@@H]([C@@H]1C)[C@@]24OO3,833 nM (active)
11,CC=C(C)C(=O)O[C@H]1C(C)=C2[C@@H]3OC(=O)[C@@](C)(O)[C@@]3(O)[C@@H](OC(=O)CCC)C[C@](C)(OC(C)=O)[C@@H]2[C@@H]1OC(=O)CCCCCCC,93.5 nM (active)
12,COC1=CC(C)=C[C@@H](C)[C@@H](O)[C@@H](C)CC(C)=CC=C[C@H](OC)[C@H]([C@@H](C)[C@@H](O)[C@H](C)[C@@]2(O)C[C@@H](O)[C@H](C)[C@@H](C(C)C)O2)OC1=O,105 nM (active)
13,C[C@]12Cc3cn[nH]c3C[C@@H]1CC[C@@H]1[C@H]2CC[C@@]2(C)[C@H]1CC[C@]2(C)O,inactive
14,Cn1c(CCCC(=O)O)nc2cc(N(CCCl)CCCl)ccc21,inactive
15,Cc1sc2c(c1C)C(c1ccc(Cl)cc1)=N[C@@H](CC(=O)OC(C)(C)C)c1nnc(C)n1-2,526 nM (active)
16,COC[C@H]1OC(=O)c2coc3c2[C@@]1(C)C1=C(C3=O)C2CCC(=O)[C@@]2(C)C[C@H]1OC(C)=O (stereo not given in full),inactive
17,CN[C@@H]1Cc2cccc3[nH]c(=O)n(c23)C1,inactive
18,c1cc2c(cc1[C@H]1OC[C@H]3[C@H]1CO[C@H]3c1ccc3c(c1)OCO3)OCO2,inactive
19,CC(=O)O[C@@]12CO[C@H]1C[C@H](O)[C@@]1(C)C(=O)[C@H](O)C3=C(C)[C@@H](O)C[C@@](O)([C@@H](OC(=O)c4ccccc4)[C@@H]21)C3(C)C,14800 nM (active)
20,C#CCN(C)[C@H](C)Cc1ccccc1,inactive

row,Structure (SMILES),Potency
1,COCC1(CO)C(=O)C2CCN1CC2 (stereo not given),20900 nM (active)
2,C=C(C)[C@H]1Cc2c(ccc3c2O[C@@H]2COc4cc(OC)c(OC)cc4[C@@H]2C3=O)O1,5260 nM (active)
3,COc1ccc(C(=O)c2c(C)n(CCN3CCOCC3)c3ccccc23)cc1,inactive
4,CC(C)(C)c1cc(C=C(C#N)C#N)cc(Br)c1O,inactive
5,CC(=O)Nc1ccc(OC[C@](C)(O)C(=O)Nc2ccc([N+](=O)[O-])c(C(F)(F)F)c2)cc1,inactive
6,CC(N[C@H]1C[C@H]1c1ccccc1)c1ccc2c(c1)OCCO2 (stereo not given in full),inactive
7,O=C1C=CC[C@@H]2[C@H]3CCCN4CCC[C@@H](CN12)[C@@H]34,inactive
8,O=P1(NCCCl)OCCCN1CCCl (stereo not given),inactive
9,Cn1cc(C2=C(c3cn(C4CCN(Cc5ccccn5)CC4)c4ccccc34)C(=O)NC2=O)c2ccccc21,inactive
10,C[C@]12CCC(=O)C=C1CC[C@@H]1[C@H]3CC[C@](C)(O)[C@@]3(C)CC[C@@H]12,inactive
11,O=C(Oc1ccc([N+](=O)[O-])cc1)N1CCN(Cc2cccc(Oc3ccccc3)c2)CC1,inactive
12,COC(=O)[C@@H](N)CCCN=C(N)N[N+](=O)[O-],inactive
13,CCC1(c2ccc(N)cc2)CCC(=O)NC1=O (stereo not given),inactive
14,CN1C(=O)CCS(=O)(=O)C1c1ccc(Cl)cc1 (stereo not given),inactive
15,CC(=Cc1csc(C)n1)[C@@H]1C[C@H]2O[C@]2(C)CCC[C@H](C)[C@@H](O)[C@@H](C)C(=O)C(C)(C)[C@@H](O)CC(=O)O1,inactive
16,O=C(Nc1ccncc1)C(=O)c1cn(Cc2ccc(Cl)cc2)c2ccccc12,132 nM (active)
17,Cc1ccccc1-n1c(Cn2ncc3c(N)ncnc32)nc2cccc(C)c2c1=O,372 nM (active)
18,CCNC(=O)CC1N=C(c2ccc(Cl)cc2)c2cc(OC)ccc2-n2c(C)nnc21 (stereo not given),inactive
19,Cc1ncc(OC[C@@]2(c3cccc(F)c3)C[C@H]2C(=O)Nc2ccc(F)cn2)c(C)n1,inactive
20,Oc1ccc2c3c1O[C@H]1c4[nH]c5c(c4C[C@@]4(O)[C@@H](C2)N(CC2CC2)CC[C@]314)C[C@@]1(O)[C@H]2Cc3ccc(O)c4c3[C@@]1(CCN2CC1CC1)[C@H]5O4,inactive
